# Reference: PubChem BioAssay AID651658 (Broad Institute, 2012)
# Where “and” joins values, the source holds several entries; their conditions need not be identical. Identical values can stand only once. In all, about 340,000 compounds went through this assay and about 5,100 (1.5%) were called active. The sample as a whole holds a higher share of actives than the screen did. A number with no mark means an inactive call.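 Rule for the calls: active = mean Tm shift, scaled 0 neutral to 100 positive control, at about 1.3% or above, every replicate too (limit read from the data); inconclusive = no clear call, values can overlap the other calls; inactive = the rest.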
# Target: Fibroblast growth factor 22 (Homo sapiens) (UniProt Q9HCT0)
# Test: binders of human FGF22 protein, primary screen, FGF22 synaptogenesis inhibitor project, biophysical, thermal shift, single point (AID 651658)
# Settings: recombinant FGF22 thermal shift, SYPRO orange fluorescence; at 9.99 µM; stronger effect = higher value; percent of sucrose octasulfate shift, DMSO zero
# Fibroblast growth factor 22 (Homo sapiens), sequence (Q9HCT0 whole entry, looked up): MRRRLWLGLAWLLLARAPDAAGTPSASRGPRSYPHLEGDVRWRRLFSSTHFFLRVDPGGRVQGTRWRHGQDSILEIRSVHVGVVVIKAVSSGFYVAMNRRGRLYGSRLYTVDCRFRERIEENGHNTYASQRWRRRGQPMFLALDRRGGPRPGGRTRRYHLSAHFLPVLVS
row,SMILES,"activity (Tm shift, normalised)"
1,COc1cccc(CN2CCNC(=O)C2CC(=O)N(C)CCc2ccccn2)c1 (configuration not stated),43% (active)
2,O=C(Cc1cccs1)N/N=C/c1ccc(OCc2ccccc2)cc1,0.285%
3,O=C1c2cccc3c([N+](=O)[O-])ccc(c23)C(=O)N1CC1CCCO1 (configuration not stated),0.06%
4,COc1cccc(NC(=O)C/C(C)=N/NC(=O)C2CCCCC2)c1,-0.252%
5,COc1ccc(CNC(=O)C2CCN(S(=O)(=O)c3ccc(SC)cc3)CC2)cc1,-0.235%
6,C[C@H](CO)N1C[C@H](C)[C@@H](CN(C)C(=O)Cc2ccncc2)Oc2ncc(C3=CCCCC3)cc2C1=O,0.188%
7,COc1ccc2c3c(n(C)c2c1)[C@@H](CO)N(Cc1ccncc1)CC31CN(C(=O)C2CCC2)C1,-0.256%
8,CN(C)C(=O)C[C@H]1C[C@@H]2c3cc(NC(=O)NC4CCCCC4)ccc3O[C@@H]2[C@@H](CO)O1,-7.03%
9,CN(C)CCNC(=O)Cc1ccc([N+](=O)[O-])cc1,0.505%
10,COc1ccc(S(=O)(=O)N[C@H]2CC[C@H](CCn3cc(C(C)C)nn3)O[C@@H]2CO)cc1,0.529%
11,CC(=NNC(=O)c1ccc2nc[nH]c2c1)c1ccc(Br)cc1,0.573%
12,O=C(c1ccncc1)N1CC2(C1)[C@@H](c1ccccc1)[C@H](CO)N2C(=O)c1ccncc1,-0.088%
13,CC(=O)Oc1ccc2c(=O)oc(-c3ccc([N+](=O)[O-])cc3)nc2c1,-0.034%
14,O=C(Nc1nnc(-c2ccc(F)cc2)s1)c1c(F)cccc1Cl,0.279%
15,C[C@H]1CN([C@@H](C)CO)C(=O)c2cc(NC(=O)Nc3ccccc3)ccc2O[C@H]1CN(C)C(=O)Nc1ccc(F)cc1,0.055%
16,O=C(c1ccncc1)c1ccc([N+](=O)[O-])cc1,43.1% (active)
17,CNC(=O)C[C@H]1C(=O)N(Cc2ccccc2)C[C@@H]1CSC,0.23%
18,CC(=O)c1c(C)[nH]c(C(=O)Nc2cc(S(=O)(=O)N(C)C)ccc2C)c1C,43.3% (active)
19,CN(C)CC(=O)N1[C@H](CO)[C@@H](c2ccc(-c3cccc(C(=O)N(C)C)c3)cc2)[C@@H]1C#N,0.074%
20,COc1ccc2c3c([nH]c2c1)[C@@H](CO)N(C(=O)Nc1cccc(F)c1)CC31CCN(S(=O)(=O)c2ccccc2)CC1,-0.126%
21,C[C@@H]1CCCCO[C@H](CN(C)Cc2ccc3c(c2)OCO3)[C@H](C)CN([C@@H](C)CO)C(=O)c2cc(NS(=O)(=O)c3cccs3)ccc2O1,-0.357% and -0.044%
22,Cc1ccccc1OS(=O)(=O)c1cccc([N+](=O)[O-])c1,43% (active)
23,COc1cccc(NC(=O)N2[C@@H]3CNC[C@H]2C3c2ccc(-c3ccncc3)cc2)c1 (some centres not stated),0.042% and -0.443%
24,C[C@@H]1CCCCO[C@@H](CN(C)Cc2ccncc2)[C@@H](C)CN([C@@H](C)CO)C(=O)c2cc(NC(=O)Nc3ccc(F)cc3)ccc2O1,-0.232%

row,SMILES,"activity (Tm shift, normalised)"
1,Cc1cc([N+](=O)[O-])nn1CC(=O)Nc1ccc(Cc2ccncc2)cc1,43.3% (active)
2,C[C@H]1CCCCO[C@@H](CN(C)Cc2ccccc2)[C@@H](C)CN([C@@H](C)CO)C(=O)c2cc(NC(=O)Cc3ccccc3)ccc2O1,-0.273%
3,C[C@@H]1CCCCO[C@@H](CN(C)C(=O)Nc2ccc(C(F)(F)F)cc2)[C@H](C)CN([C@@H](C)CO)C(=O)c2cc(N(C)C)ccc2O1,-1.45%
4,CCN(CC)CCNC(=O)c1ccc(NS(=O)(=O)c2ccc3c(c2)OCCO3)cc1,42.9% (active)
5,CCN(C(=O)CSc1nc2ccccc2n1CC)C1CCS(=O)(=O)C1 (configuration not stated),0.234%
6,C[C@@H]1CN([C@H](C)CO)C(=O)c2cc(NC(=O)Nc3ccc(C(F)(F)F)cc3)ccc2O[C@@H](C)CCCCO[C@@H]1CN(C)Cc1ccc(C(F)(F)F)cc1,0.296%
7,C[C@@H]1CN([C@H](C)CO)C(=O)c2cc(NS(=O)(=O)c3cn(C)cn3)ccc2O[C@@H](C)CCCCO[C@@H]1CN(C)C(=O)CCC(F)(F)F,-0.484%
8,C/C(CC(=O)Nc1cccc(F)c1)=N\NC(=O)C(=O)NC1CCCCC1,43.7% (active)
9,Cc1ccc(SCCC(=O)NCc2ccccn2)cc1,0.257%
10,C[C@@H]1CN([C@H](C)CO)C(=O)c2cc(NS(=O)(=O)c3ccccc3)ccc2O[C@@H](C)CCCCO[C@H]1CN(C)S(=O)(=O)c1ccc(Cl)cc1,-0.893%
11,O=C(CCl)N(Cc1cccc([N+](=O)[O-])c1)c1cccc(Cl)c1,43.2% (active)
12,COc1ccc2c3c([nH]c2c1)[C@H](CO)N(C(=O)c1ccccc1)CC31CN(C(=O)Nc2cccc(F)c2)C1,0.15%
13,COc1cccc(S(=O)(=O)N[C@@H]2CC[C@@H](CCNC(=O)Cc3ccncc3)O[C@H]2CO)c1,0.19%
14,CC(C)=C1C2CCC1C1C(=O)N(NC(=O)c3ccco3)C(=O)C21 (configuration not stated),-0.011%
15,O=C(Cc1ccccc1Cl)N1CCOCC1,-0.495%
16,CCN(CC(=O)Nc1ccc(Cl)c(S(=O)(=O)N(C)C)c1)Cc1nc2ccccc2c(=O)[nH]1,0.133%
17,CN1CCN(/N=C/c2ccc(-c3ccc([N+](=O)[O-])cc3)o2)CC1,42.9% (active)
18,COCC(=O)N1CC(=O)N2[C@H](CO)[C@@H](c3ccc(-c4ccccc4F)cc3)[C@H]2C1,-0.341%
19,O=C(NN=Cc1ccc([N+](=O)[O-])cc1)C1CC1,-0.001%
20,CCCN1[C@@H]2c3ccc(C4=CCCC4)c(=O)n3C[C@@H]2[C@@H](CO)[C@@H]1C(=O)NCc1ccccn1,-0.078%
21,COc1ccc(NC(=O)N(C)C[C@H]2Oc3cc(-c4ccncc4)ccc3S(=O)(=O)N([C@H](C)CO)C[C@H]2C)cc1,0.949%
22,C[C@@H]1CN([C@@H](C)CO)S(=O)(=O)c2ccc(C3=CCCC3)cc2O[C@H]1CN(C)C(=O)CC1CC1,-0.028%
23,CCc1ccccc1NC(=O)CSc1nnc(-c2ccncc2)o1,-0.04%
